Source: PubChem (National Center for Advancing Translational Sciences (NCATS))
A488 autofl: compound fluoresces in the A488 spectral region. compound autofluorescence, A488 spectral region, dye equivalency; Compound Type: qHTS ECL - MLSMR. max dye equivalency, M. 0.1% of 59,000 active
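Compound autofluorescence was read in 100 mM Tris pH 8.0 after 15 min at room temperature, ex 480 nm/em 540 nm. Intensities were converted to A488 dye-equivalent concentration using an on-plate six-point A488 standard curve.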
Resorufin autofl: compound fluoresces in the resorufin spectral region | Compound fluorescence, resorufin region 547/598 nm, buffer; hits give high values | max dye-equivalent concentration, M | 0.04% of 59,000 active
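Tris 100 mM pH 8.0; compound added, 15 min RT; CCD imager read, ex 547 nm/em 598 nm; signal normalized to resorufin standard curve (six concentrations per plate) as dye-equivalent concentration.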
Rhodamine fluor: compound autofluorescence in rhodamine spectral region; Rhodamine-region fluorescence, 547/598 nm, Tris buffer; hits give high values; max dye-equivalent concentration, M; 0.05% of 59,000 active; AID 594; in the data active means max dye-equivalent concentration above about 11 nM; inconclusive means between about 1.1 nM and that limit
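Compounds in 100 mM Tris buffer, pH 8.0, were incubated 15 min at room temperature, then read at 547 nm excitation and 598 nm emission. Fluorescence was normalized against a per-plate six-point rhodamine standard curve as dye-equivalent concentration.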
A647 fluor: compound fluoresces in the A647 spectral region | 59,000 tested, under 10 active | max dye-equivalent concentration, M | Compound fluorescence, A647 channel (570/671 nm), Tris buffer;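 further: values scaled relative to a standard on each plate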
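Compounds pinned into 100 mM Tris pH 8.0, 15 min at room temperature, then read with 570 nm excitation/671 nm emission filters. Fluorescence normalized to an on-plate six-point Alexa 647 standard curve, giving dye-equivalent concentration per compound concentration.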
TexasRed autofl: Texas Red region autofluorescence. Compound fluorescence, Texas Red channel, 547/618 nm; hits give high values. max dye-equivalent concentration, M. 0.06% of 59,000 active; in the data active means max dye-equivalent concentration above about 10 nM; inconclusive means between about 1.1 nM and that limit
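Pin-transferred compounds and Texas Red standards go into 100 mM Tris buffer, pH 8.0. After 15 min at room temperature, plates are imaged with 547/618 nm filters. Each value is a dye-equivalent concentration derived from the per-plate dye curve.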
Fluorescein fluor: fluorescein region autofluorescence | Compound autofluorescence, 480/540 nm, fluorescein-equivalent; hits give high values | max fluorescein-equivalent concentration, M | 0.91% of 59,000 active | AID 593; in the data active means max fluorescein-equivalent concentration above about 10 nM; inconclusive means between about 1.1 nM and that limit
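Read-out is intrinsic compound fluorescence at 480/540 nm (excitation/emission), expressed as dye-equivalent concentration using a fluorescein standard series run on every plate. Compounds sat 15 min at room temperature in 100 mM Tris, pH 8.0.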
* = called active by the depositor. Sampled rows, rich in hits. Any-hit rate of the full collection: about 0.95%. Unless noted, how the calls were made is not given here.

How did Cc1c(N=Cc2ccc(Cl)o2)c(=O)n(-c2ccccc2)n1C do in these assays?
A488 autofl: inactive; Resorufin autofl: inactive; Rhodamine fluor: inactive; A647 fluor: 3.1e-08; TexasRed autofl: inactive; Fluorescein fluor: inconclusive

How did O=c1c(-c2ccccc2)[n+]([O-])c2ccccc2n1O do in these assays?
A488 autofl: inactive; Resorufin autofl: inactive; Rhodamine fluor: inactive; A647 fluor: 1e-09; TexasRed autofl: inactive; Fluorescein fluor: 1.7e-08M*

What do the screens show for `Nc1cc(-c2ccncc2)c[nH]c1=O`?
A488 autofl: inactive; Resorufin autofl: inactive; Rhodamine fluor: inactive; A647 fluor: 5.1e-08; TexasRed autofl: inactive; Fluorescein fluor: 1.1e-08M*

Results for Cc1ccc2nc(N/N=C\c3cccc(C)n3)cc(C)c2c1 ?
A488 autofl: inactive; Resorufin autofl: inactive; Rhodamine fluor: inactive; A647 fluor: 1e-09; TexasRed autofl: inactive; Fluorescein fluor: inconclusive

How did O=c1c(-c2cccs2)nc2cnc(Oc3cccc(Cl)c3)nc2n1C[C@H]1CCCO1 do in these assays?
A488 autofl: inactive; Resorufin autofl: inactive; Rhodamine fluor: inactive; A647 fluor: 1e-09; TexasRed autofl: inactive; Fluorescein fluor: inactive

How did COc1cccc2c1C(=O)c1c(O)c3c(c(O)c1C2=O)C[C@](O)(C(C)=O)C[C@H]3O[C@@H]1C[C@H](N)[C@H](O)[C@H](C)O1 do in these assays?
A488 autofl: inconclusive; Resorufin autofl: 4.5e-08M*; Rhodamine fluor: 6e-08M*; A647 fluor: 7e-09; TexasRed autofl: 5.9e-08M*; Fluorescein fluor: 2e-07M*

What do the screens show for `O=C(c1[nH]o[n+](=O)c1C(=O)c1csc2ccccc12)c1csc2ccccc12`?
A488 autofl: inactive; Resorufin autofl: inactive; Rhodamine fluor: inactive; A647 fluor: 1e-09; TexasRed autofl: inactive; Fluorescein fluor: inactive

Results for C=CCNC(=O)C(C#N)c1nc2ccccc2nc1N1CCN(Cc2ccccc2)CC1 (stereo unspecified) ?
A488 autofl: inconclusive; Resorufin autofl: inactive; Rhodamine fluor: inactive; A647 fluor: 1e-09; TexasRed autofl: inactive; Fluorescein fluor: 5.6e-08M*

How did C=C[C@@]1(C)CC(=O)[C@@]2(O)[C@@]3(C)[C@H](O)CCC(C)(C)[C@@H]3[C@H](O)[C@H](OC(C)=O)[C@]2(C)O1 do in these assays?
A488 autofl: inactive; Resorufin autofl: inactive; Rhodamine fluor: inactive; A647 fluor: 1.4e-08; TexasRed autofl: inconclusive; Fluorescein fluor: inconclusive

What do the screens show for `CN1C[C@@H](C(=O)N[C@]2(C)O[C@]3(O)[C@H]4CCCN4C(=O)[C@H](Cc4ccccc4)N3C2=O)C[C@H]2c3cccc4[nH]cc(c34)C[C@@H]21`?
A488 autofl: inactive; Resorufin autofl: inactive; Rhodamine fluor: inactive; A647 fluor: 1.3e-09; TexasRed autofl: inactive; Fluorescein fluor: inconclusive

What do the screens show for `N#Cc1cccc(-c2nc3cnc(Nc4ccccc4)nc3n(C[C@H]3CCCO3)c2=O)c1`?
A488 autofl: inactive; Resorufin autofl: inactive; Rhodamine fluor: inactive; A647 fluor: 1.8e-09; TexasRed autofl: inactive; Fluorescein fluor: 1.3e-08M*

How did NC(=O)N1c2ccccc2C=Cc2ccccc21 do in these assays?
A488 autofl: inactive; Resorufin autofl: inactive; Rhodamine fluor: inactive; A647 fluor: 3.8e-08; TexasRed autofl: inactive; Fluorescein fluor: inconclusive

What do the screens show for `c1cncc(-c2cncnc2NC2CCNCC2)c1`?
A488 autofl: inactive; Resorufin autofl: inactive; Rhodamine fluor: inactive; A647 fluor: 3.7e-08; TexasRed autofl: inactive; Fluorescein fluor: 1.4e-08M*

What do the screens show for `CN(C)C=Nc1nonc1-c1ncn[nH]1`?
A488 autofl: inactive; Resorufin autofl: inactive; Rhodamine fluor: inactive; A647 fluor: 2.7e-08; TexasRed autofl: inactive; Fluorescein fluor: inactive

What do the screens show for `N#CC1=C(N)C(C#N)(C#N)C(c2cccnc2)C2CCCC=C12` (stereo unspecified)?
A488 autofl: inconclusive; Resorufin autofl: inactive; Rhodamine fluor: inactive; A647 fluor: 3.7e-08; TexasRed autofl: inactive; Fluorescein fluor: 4.8e-08M*
